Where “and” joins values, the source holds several entries; their conditions need not be identical. Identical values can stand only once. Records with an inconclusive call do not appear. Entries that show only a call come without a potency. Calls of active or inactive are those of the source. Calls follow the shape of the full dose curve. Numbered stars: 1 amine (or outer) side, 2 acyl side, 3 side chain; on linkers, the order of the positions; unused ones are H or OH. Bridge positions count the residues as written; N and C are the ends. Square brackets hold non-standard residues; d marks the D form. Peptide text beside a SMILES is read from it. I, II: the chains in the order shown. Actinocin(9to1) = Cc1c2oc3c(C)ccc(C(=O)[*:1])c3nc-2c(C(=O)[*:2])c(N)c1=O; NMeV = CN[C@H](C(=O)O)C(C)C; Sar = CNCC(=O)O
Experiment: Primary qHTS to identify inhibitors of SARS-CoV-2 cell entry (AID 1645846); also: nearly all actives have a fitted effect of over 45% in size
Details: SARS-CoV-2 pseudovirus cell entry assay, luminescence; activity change, negative = inhibition: at 57.1 µM (top of the series) unless noted; series mostly up to 57.1 µM
Procedure, shortened: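 Entry measured by luciferase signal 48 h after adding SARS-CoV-2-S pseudotyped MLV particles to HEK293-ACE2 cells preincubated 1 h with compounds. Normalisation: bald particles and spike particles.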
Potency is read from the fitted curve at half-maximal effect.

Row | Structure (SMILES) | activity change, negative = inhibition | Potency
1 | Cc1ccc(-c2cc(C(F)(F)F)nn2-c2ccc(S(N)(=O)=O)cc2)cc1 | -19.2% | 
2 | CCN(CC)CCNC(=O)c1cc(Cl)c(N)cc1OC |  | inactive
3 | O[C@@H]1CO[C@H]2[C@@H]1OC[C@@H]2O |  | inactive
4 | CCCCC1=NC2(CCCC2)C(=O)N1Cc1ccc(-c2ccccc2-c2nn[nH]n2)cc1 |  | inactive
5 | CN(C)CCCN1c2ccccc2CCc2ccc(Cl)cc21 |  | 28.2 µM (active)
6 | Cc1cn([C@H]2C[C@H](N=[N+]=[N-])[C@@H](CO)O2)c(=O)[nH]c1=O |  | 1 µM (active)
7 | COc1c(C)c2c(c(O)c1C/C=C(\C)CCC(=O)O)C(=O)OC2 |  | 1 µM (active)
8 | CC(C)(O)c1ccccc1CC[C@@H](SCC1(CC(=O)O)CC1)c1cccc(/C=C/c2ccc3ccc(Cl)cc3n2)c1 |  | inactive
9 | COc1ccccc1OCCNCC(O)COc1cccc2[nH]c3ccccc3c12 (stereo unspecified) |  | 22.4 µM (active)
10 | Cc1c2oc3c(C)ccc(C(=O)N[C@@H]4C(=O)N[C@H](C(C)C)C(=O)N5CCC[C@H]5C(=O)N(C)CC(=O)N(C)[C@@H](C(C)C)C(=O)O[C@@H]4C)c3nc-2c(C(=O)N[C@@H]2C(=O)N[C@H](C(C)C)C(=O)N3CCC[C@H]3C(=O)N(C)CC(=O)N(C)[C@@H](C(C)C)C(=O)O[C@@H]2C)c(N)c1=O (I: T[dV]P[Sar][NMeV] / II: T[dV]P[Sar][NMeV]; ester I:1-I:C, II:1-II:C; linker I:N-II:N via Actinocin(9to1)) | -94.7% | 
11 | COc1ccccc1OCC(O)CN1CCN(CC(=O)Nc2c(C)cccc2C)CC1 (stereo unspecified) | 4.5% and -8.51% | 
12 | N=c1nc(N2CCCCC2)cc(N)n1O | -11.3% | 
13 | CN(C)[C@@H]1C(=O)C(C(N)=O)=C(O)[C@@]2(O)C(=O)C3=C(O)c4c(O)ccc(Cl)c4[C@@H](O)[C@H]3C[C@@H]12 |  | inactive
14 | O=C(C1CCCCC1)N1CC(=O)N2CCc3ccccc3C2C1 (stereo unspecified) |  | inactive
15 | CC(C)(C#N)c1cc(Cn2cncn2)cc(C(C)(C)C#N)c1 |  | inactive
16 | Cn1cc[nH]c1=S |  | inactive
17 | COc1cc(Cc2cnc(N)nc2N)cc(OC)c1OC |  | inactive
18 | NC[C@H](O)c1ccc(O)c(O)c1 | 4.91% and -20.6% | 

Row | Structure (SMILES) | activity change, negative = inhibition | Potency
19 | CC1(CN2CCC(n3c(=O)[nH]c4ccccc43)CC2)OCc2ccccc2-n2cccc21 (stereo unspecified) | -26.7% | 
20 | Cc1nccn1CC1CCc2c(c3ccccc3n2C)C1=O (stereo unspecified) | -12.3% | 
21 | Nc1nc(=S)c2[nH]cnc2[nH]1 |  | 14.1 µM (active)
22 | COC(=O)C1=C(C)NC(C)=C(C(=O)OCC(C)C)C1c1ccccc1[N+](=O)[O-] (stereo unspecified) | -96.9% | 
23 | Nc1cccc2c1CN(C1CCC(=O)NC1=O)C2=O (stereo unspecified) |  | inactive
24 | NC(=Nc1ccccc1)Nc1ccccc1 | 1.43% | 
25 | N[C@@H](Cc1cc(I)c(Oc2cc(I)c(O)c(I)c2)c(I)c1)C(=O)O | -14.2% | 
26 | CCOc1ccc2ccccc2c1C(=O)N[C@@H]1C(=O)N2[C@@H]1SC(C)(C)[C@@H]2C(=O)O |  | inactive
27 | NC(=O)N1c2ccccc2CC(=O)c2ccccc21 |  | inactive
28 | CC(C)(C)C(=O)OCOP(=O)(COCCn1cnc2c(N)ncnc21)OCOC(=O)C(C)(C)C | -90.1% | 
29 | CCC(C)n1ncn(-c2ccc(N3CCN(c4ccc(OC[C@H]5CO[C@](Cn6cncn6)(c6ccc(Cl)cc6Cl)O5)cc4)CC3)cc2)c1=O (stereo partly specified) | -4.73% [at 27.1 µM] | 
30 | OC(Cn1cncn1)(Cn1cncn1)c1ccc(F)cc1F | -13.6% and -9.57% | 
31 | NCCC(O)(P(=O)(O)O)P(=O)(O)O |  | inactive
32 | COc1cc(C(=O)NCc2ccc(OCCN(C)C)cc2)cc(OC)c1OC |  | inactive
33 | O=C1NC(=O)C(c2ccccc2)(c2ccccc2)N1 |  | inactive
34 | C[N+]1(C)CCC(OC(=O)C(O)(c2ccccc2)C2CCCC2)C1 (stereo unspecified) |  | inactive
35 | O=C(O)CCCc1ccccc1 |  | inactive
36 | CN(C)/N=N/c1nc[nH]c1C(N)=O |  | inactive

Reference: PubChem BioAssay (NCATS)
